# Screening results (PubChem BioAssay)
# MITF inh: blocks human microphthalmia-associated transcription factor; O75030; AlphaScreen MITF homodimerization, bead proximity signal; inhibition, % at 2.6 µM; 0.91% of 650,000 active; AID 1259374; in the data active = inhibition above about 50%;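 also: 0% = vehicle wells with protein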
# FBW7 act: activators of human E3 ligase FBW7; Q969H0; AlphaScreen FBW7–phospho-cyclin E peptide binding, activator screen; normalized activity (activation), % at 26.1 µM; 0.13% of 650,000 active; in the data active = normalized activity above about 1.9%;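 also: purified mutant Fbw7 with reduced substrate affinity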
# TEAD-YAP block: TEAD-YAP interaction inhibition. AID 1259422. HEK-TIYL cells, TEAD-Gal4/YAP UAS-luciferase luminescence. inhibition, % at 9.12 µM. 1.4% of 640,000 active; in the data active = inhibition above about 32%;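 also: 0% = median of test compound wells and 100% = reference inhibitor wells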
# GPR151 activ: human GPR151 activation. Q8TDV0. PathHunter beta-arrestin GPR151 cells, luminescence. activation, % at 11.2 µM. 1% of 650,000 active; in the data active = activation above about 4.9%;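 also: 0% = median of compound wells and 100% = cells with positive control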
# Target sequence (Q8TDV0 whole entry, looked up): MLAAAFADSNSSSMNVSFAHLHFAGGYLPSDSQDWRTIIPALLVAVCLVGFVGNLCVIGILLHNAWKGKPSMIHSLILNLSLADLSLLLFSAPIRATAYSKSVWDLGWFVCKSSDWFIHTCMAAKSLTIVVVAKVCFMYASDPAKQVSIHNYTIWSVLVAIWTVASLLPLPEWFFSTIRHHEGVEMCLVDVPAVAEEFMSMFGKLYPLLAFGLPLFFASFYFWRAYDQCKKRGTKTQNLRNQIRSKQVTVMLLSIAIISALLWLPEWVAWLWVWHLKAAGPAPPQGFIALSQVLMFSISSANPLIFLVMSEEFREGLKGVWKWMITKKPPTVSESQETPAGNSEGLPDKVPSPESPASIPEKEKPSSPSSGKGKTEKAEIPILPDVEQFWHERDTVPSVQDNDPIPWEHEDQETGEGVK
# GPR151 conf act: human GPR151 activation, confirmation screen. shares compounds with GPR151 activ. GPR151 PathHunter beta-arrestin cells, luminescence, 90 min; % of EA-reagent control over plate median. activation, % at 11.2 µM. 6,700 tested, under 10 active;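 active = mean percent activation across replicates above the confirmation screen cutoff of 4.91%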
# GPR119 ag: GPR119 activation, counter-screen for GPR151 activators | shares compounds with GPR151 activ | GPR119 PathHunter beta-arrestin cells, luminescence, 90 min; 0 = compound-well median, 100 = enzyme-acceptor control | activation, % at 11.2 µM | 0.3% of 6,700 active | AID 1508611;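 active = mean percent activation in the counterscreen above 29.09%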;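 also: counterscreen on off-target GPR119 to flag nonselective hits from the GPR151 activator screen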
# * marks the source's active call; other numbers are inactive results; x = not tested or not shown; ! = not confirmed by another sample. An excerpt weighted towards active compounds, which were near 3.4% of everything screened.
SMILES,MITF inh,FBW7 act,TEAD-YAP block,GPR151 activ,GPR151 conf act,GPR119 ag
CCOCCOC(=O)C1=C(C)NC2=C(C(=O)CCC2)C1c1cc(Cl)c(O)c(OC)c1 (centres undefined),7,0,4,1,x,x
Cc1cnc(N2CCOCC2)nc1Nc1ccc(Oc2ccccc2)cc1,-3,0,-17,6.6*,-1,-1
O=C(Nc1ccc2c3c(cccc13)CC2)c1ccc(-c2ccc(Cl)cc2)o1,14,0,-6,5.1*,-1,-4
C/C(=N/Nc1nc2c(c(=O)n(C)c(=O)n2C)n1Cc1ccccc1)c1ccccc1O,6,0,7,1,x,x
CCOCC(=O)Nc1cc([N+](=O)[O-])ccc1C,-8,0,1,6.2*,0,-5
COc1ccc(CCn2c(=O)c(C#N)cc3c(=O)n4cccc(C)c4nc32)cc1OC,-5,0,-13,7.4*,1,16
Cc1ccc(-c2csc(NC(=O)c3ccccc3NS(=O)(=O)c3ccc(C)cc3)n2)cc1,8,0,23,1,x,x
Cc1ccc(NC(=O)c2cc(F)c(F)cc2Cl)cc1S(=O)(=O)N1CCOCC1,5,0,-6,5.2*,0,7
O=C(Nc1ccc(-c2cn[nH]c2)cc1)OCCc1ccccc1,2,0,-28,5.0*,1,8
CCCn1c(C)cc(C(=O)COc2ccc(-n3cnnn3)cc2)c1C,6,0,8,-1,x,x
COc1ccc(C(C)NC(=O)c2ccccc2I)cc1 (centres undefined),2,0,9,2,x,x
COc1ccc(CNc2ncnc3c2cnn3-c2cccc(C)c2)cc1,5,0,-12,5.2*,0,-5
CCOc1ccc(C(=O)N2CCCC(c3ncncc3-c3ccncc3)C2)o1 (centres undefined),10,0,3,3,x,x
c1cc(-n2cnc(N3CCOCC3)n2)ccc1Nc1ncc2cc(-c3cn[nH]c3)ccc2n1,40,1,-6,-2,x,x
O=C(COc1ccccc1)Oc1ccc2nc(N3CCCC3)sc2c1,7,0,-41,9.1*,-4,-27
Cn1c(Nc2nc(NCc3nc4ccccc4[nH]3)c3ncn(-c4ccsc4)c3n2)nc2ccccc21,12,0,22,0,x,x
CC1CCN(Cc2nnnn2CCCC(=O)NCCCc2cccnc2)CC1,2,0,7,-1,x,x
COc1ccc2[nH]c(C)cc(=O)c2c1,12,0,11,1,x,x
CCOC(=O)c1sc(NC(=O)c2c(F)cccc2F)nc1C,-6,0,-7,7.8*,0,16
Cc1cccc(NC(=O)c2ccc(NCCc3ccccc3)c([N+](=O)[O-])c2)c1,10,0,6,6.6*,-1,-4
COc1ccc(-c2[nH]ncc2CN[C@@H]2C[C@@H](C(=O)NC(C)C)N(Cc3ccccc3)C2)cc1,8,0,-1,5.7*,0,-4
CC(=O)Oc1cccc(/C=C(\C#N)C(=O)Nc2ccc([N+](=O)[O-])cc2C)c1,13,0,12,6.3*,-1,-9
Cc1cccc(-c2ccc(NC(=O)C3CCN(Cc4cnc(N(C)C)s4)CC3)cc2)c1,3,0,8,-1,x,x
O=C(Nc1nccs1)c1cc(Br)c(Br)s1,9,0,-56,-1,x,x
Nc1c(Br)cc(Br)cc1CNC1CCC(O)CC1 (centres undefined),-14,0,-1,5.7*!,0,7
CC(=O)Oc1cccc(/C=C2/C(=O)NN(c3ccc(C)c(C)c3)C2=O)c1,2,1,-6,5.0*,-1,-13
COc1ccc(C(NC(C)=O)c2cc(Cl)c3cccnc3c2O)cc1OC (centres undefined),21,0,4,0,x,x
O=C1NN(c2ccc(F)c(Cl)c2)C(=O)/C1=C\c1cccc(I)c1,7,0,8,5.2*,0,9
C=CCNCCCOc1ccc(Br)cc1Cl,15,0,-18,-3,x,x
